# Rows were chosen to be rich in hits. Some 11% of all compounds tested hit in one or more screens of this group.
# HCV inhibitor = inhibitors of hepatitis C virus infection. Huh7.5.1 HCVcc-Cre infection, luciferase reporter, 44 h. Potency, µM (titrated, usually from 41.8 µM), without a hit: at the highest dose activity change, negative = inhibition, most hits filed as inhibitors. 3.4% of 340,000 active
#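 Reporter virus HCVcc-Cre (~0.5 moi) infects cells exposed to compound; seeding density 1,000 cells/well with 4 h settling beforehand. Luminescence, 15 sec read, taken 44 h post-infection following a 15 min RT substrate incubation.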
# AmpC inh detg = inhibitors of E. coli AmpC beta-lactamase with detergent | P00811 | AmpC hydrolysis of nitrocefin, absorbance 480 nm, 0.01% Triton | Potency, µM (highest dose often 114 µM), without a hit: at the top dose activity change, negative = inhibition, most hits filed as inhibitors | 0.041% of 370,000 active;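 further: 0% = no-compound wells and -100% = no-enzyme wells; nearly all actives have a fitted effect of over 25% in size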
# Target sequence (P00811 whole entry, looked up): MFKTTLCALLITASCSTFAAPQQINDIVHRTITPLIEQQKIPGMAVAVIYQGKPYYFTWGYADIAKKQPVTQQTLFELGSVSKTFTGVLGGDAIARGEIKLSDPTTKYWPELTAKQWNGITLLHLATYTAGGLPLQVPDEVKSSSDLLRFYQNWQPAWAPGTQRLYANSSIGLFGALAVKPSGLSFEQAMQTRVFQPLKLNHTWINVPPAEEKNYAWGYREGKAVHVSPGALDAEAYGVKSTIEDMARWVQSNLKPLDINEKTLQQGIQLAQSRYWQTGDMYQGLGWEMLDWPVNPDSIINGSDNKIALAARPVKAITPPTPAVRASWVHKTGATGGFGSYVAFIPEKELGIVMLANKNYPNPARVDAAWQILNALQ
#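 AmpC (5.3 nM in the dispensed reagent) in 20 mM phosphate pH 7.0 with 0.01% (detergent screen) or 0.0001% Triton X-100 was preincubated with compounds for 15 min at room temperature. Nitrocefin was then added from an 800 uM solution, and hydrolysis was followed at 480 nm.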
# AMA1-RON2 inh = AMA1-RON2 (P. falciparum) interaction inhibition | AlphaScreen AMA1-biotinylated RON2 peptide binding | Potency, µM (highest dose often 58.2 µM), without a hit: top-dose activity change, negative = inhibition, usual class: inhibitors | 0.2% of 360,000 active;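 further: 0% = vehicle wells and -100% = peptide control; nearly all actives have a fitted effect of over 45% in size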
#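 AMA1 (3D7) with his tag at 25 nM final met compounds first, then biotinylated RON2 peptide at 25 nM; detection used donor plus acceptor beads, 10 µg/mL apiece, read by AlphaScreen after 30 min at room temperature.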
# Pf growth 96h = P. falciparum growth inhibition at 96 hour, primary screen for plastid delayed-death inhibitors; P. falciparum luciferase reporter growth, 96 h; Potency, µM (series often up to 28.7 µM), inactives show at the highest dose activity change, negative = inhibition, most hits filed as inhibitors; 6.9% of 320,000 active; AID 504834
#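 96 h incubation, 37 C, 5% CO2, of luciferase-reporter P. falciparum-infected RBCs (2% hematocrit, 0.05% parasitemia final) with test compounds; endpoint luminescence.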
# Pf growth 48h = P. falciparum growth inhibition at 48 hours (one generation) | P. falciparum luciferase growth in erythrocytes, 48 h | Potency, µM (titrated, usually from 28.7 µM), inactives show at the top dose activity change, negative = inhibition, usual class: inhibitors | 5.9% of 310,000 active
#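 Cell-based growth assay: transgenic P. falciparum expressing firefly luciferase, cultured in red cells within RPMI 1640 containing 0.5% w/v Albumax, 24 mM bicarbonate and gentamycin. A drop in luciferase activity indicates inhibition.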
# AmpC no deterg = AmpC beta-lactamase inhibition without detergent | AID 485341 | AmpC nitrocefin hydrolysis, absorbance 480 nm, 0.0001% Triton | P00811 | Potency, µM (doses to about 57.1 µM), for inactives: top-dose activity change, negative = inhibition, usual class: inhibitors | 0.52% of 330,000 active;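 further: plate controls were no compound for no effect and no enzyme for full effect; nearly all actives have a fitted effect of over 20% in size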
#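 20 mM phosphate pH 7.0 + 0.01% (detergent screen) or 0.0001% Triton X-100; 5.3 nM AmpC reagent; cpd preinc 15 min RT; nitrocefin (800 uM stock) to start; A480 q20 s × 4 min; Activity was normalised to no-enzyme and no-compound control wells.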
# Starred values were filed as active, the others as inactive; ? = inconclusive; · = no result given. The call rests on the fitted dose curve; in most records, active means well fitted curve in the direction sought with a large enough effect; inconclusive means small, poorly fitted or top-dose-only effect, or another doubt; inactive means no such curve, though single readings can be large; an effect the other way counts as inactive or inconclusive. Unless noted, on the % scale 0 is the no-effect control and ±100 the full control effect; potency means the concentration at half of the fitted maximal effect.
SMILES,HCV inhibitor,AmpC inh detg,AMA1-RON2 inh,Pf growth 96h,Pf growth 48h,AmpC no deterg
COc1cc2cnc(-c3ccccc3)cc2cc1OC,22.4µM*,·,0.0%,·,·,200.8%
CCOC(=O)c1cnc(NCc2ccc(OC)cc2OC)c2ccccc12,·,2.5%,·,·,·,·
CC(=O)NCCC(=O)Nc1cc(S(=O)(=O)N2CCOCC2)ccc1Oc1ccccc1,26.0%,?,0.0%,11.7µM*,-11.4%,34.8%
CCc1nnc(NC(=O)CSc2nccn2Cc2ccccc2)s1,·,16.7%,·,·,·,·
CC(C)NC(=O)c1ccc(COCC(F)(F)C(F)F)cc1,21.6%,2.3%,3.1%,13.1µM*,·,11.6%
O=C(NCCCN1CCCCC1)c1cc(Sc2ccc(Cl)cc2)nc2ccccc12,·,-5.1%,·,·,·,·
Cc1ccc(C)c(N2CCN(CCCNC(=O)c3ccc4nc(N5CCC(C)CC5)sc4c3)CC2)c1,·,15.6%,·,·,·,·
CCOC(=O)C1CCN(C(=O)CSc2cc(=O)n(CC)c3ccccc23)CC1,11.2µM*,-8.1%,31.2%,0.0033µM*,-28.3%,90.8%
Cc1ccc(NC(=O)Nc2c[nH]c(=O)[nH]c2=O)c(Cl)c1,·,1.9%,·,·,·,·
Cc1ccc(C)c(CNC(=O)c2ccc3c(c2)nc2n3CCCCC2)c1,·,1.5%,·,·,·,·
COc1ccc(CC(=O)Nc2ccccc2C(C)=O)cc1S(=O)(=O)N1CCOCC1,18.1%,?,-10.1%,?,?,97.9%
COc1ccc(NC(=O)CSc2nc(=O)n(CCN3CCOCC3)c3c2CCC3)cc1,?,-19.0%,1.8%,-7.0%,-16.5%,22.2%
CCc1ccc(OCC(=O)N2CCc3ccccc32)cc1,-8.8%,-1.6%,-8.1%,41.1%,36.6%,-33.6%
NC(=O)CSc1nc2scc(-c3ccc(Cl)cc3)c2c(=O)n1Cc1ccccc1,2.0%,-7.3%,8.7%,8.28µM*,11.7µM*,-44.3%
Cc1ccc(OCC(=O)Nc2cc(-c3nn4c(C)nnc4s3)ccc2C)cc1,-4.7%,-5.0%,15.0%,7.38µM*,?,-30.2%
Cc1ccccc1NS(=O)(=O)c1cc(C(=O)Nc2cccnc2)ccc1C,31.6µM*,-0.5%,12.1%,-13.0%,?,18.2%
COc1cc(OCC(=O)NC(C)C)cc2c1C(=O)O[C@@H](C)CCCC(=O)CCCCC2,1.8%,2.1%,4.5%,?,-7.1%,21.5%
COc1ccc(OC)c(Nc2nc(-c3sc(NC(=O)C(C)(C)C)nc3C)cs2)c1,?,-0.2%,15.1%,3.29µM*,9.28µM*,-8.3%
COC(=O)C1(C)NC(=O)c2ccccc2N1 (centres undefined),0.7%,-15.8%,-2.9%,13.1µM*,-0.6%,-1.8%
O=C(Nc1ccc(Cl)cc1)c1ccc2oc(=O)n(Cc3ccccc3)c2c1,·,9.1%,·,·,·,·
CCO[C@@H]1c2c(ccc3ccc(=O)oc23)OC(C)(C)[C@@H]1O,6.5%,1.3%,1.7%,-0.7%,23.5%,-1.2%
FC(F)(F)c1ccccc1NC(=S)Nc1ccccc1,12.5%,0.3%,11.9%,1.47µM*,7.3%,-18.1%
CCOC(=O)c1c(C)nn(-c2ccc(NC(=O)c3cccs3)cc2)c1C,?,-8.5%,-7.2%,3.29µM*,14.7µM*,-4.3%
Cc1nc(SCc2cccc(Cl)c2)nc2c1CCCC2,·,21.1%,·,·,·,·
